Records with an inconclusive call do not appear. Calls of active or inactive are those of the source. Unless noted, calls come from the whole dose curve; as a rule, active = well fitted curve in the direction sought with a large enough effect in the repeat runs; inconclusive = weak or mixed curves; inactive = no such curve, though single readings can be large; an effect the other way counts as inactive or inconclusive.
What was measured:
[1] = qHTS assay to identify small molecule agonists of the sonic hedgehog signaling (Shh) pathway - cell viability counter screen (AID 1259366); note: nearly all actives have a fitted effect of over 50% in size
How it was run: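 Cytotoxicity counter screen: CellTiter-Fluor reagent added after 23 h compound exposure, then 1 h at 37C and fluorescence read. Cells were 3T3 Gli1-Luc, seeded 2,000 per well and dosed 4 h post-plating.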

[2] = qHTS assay to identify small molecule antagonists of the sonic hedgehog signaling (Shh) pathway - cell viability counter screen (AID 1259367); note: nearly all actives have a fitted effect of over 55% in size
How it was run: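 NIH/3T3-derived Gli1-Luc reporter cells, 2,000/well, plated 4 hr before compound addition, then stimulated with conditioned medium for 24 hr at 37C. Viability measured in the same wells by CellTiter-Fluor fluorescence, reagent added at 23 hr for 1 hr.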

[3] = qHTS assay to identify small molecule agonists of the sonic hedgehog signaling (Shh) pathway (AID 1259368; calls by dose curve;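 note: NIH/3T3-derived 3T3Gli1-Luc cells carrying a stable Gli1-driven firefly luciferase reporter; series mostly up to about 92 µM; nearly all actives have a fitted effect of over 15% in size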)
How it was run: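 Steps: seed 3T3 Gli1-Luc cells, incubate 4 hr at 37 C, pin-transfer compounds in DMSO alongside a positive control, incubate 24 hr, add luciferase detection reagent, wait 30 min at room temperature, read luminescence.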

[4] = qHTS assay to identify small molecule antagonists of the sonic hedgehog signaling (Shh) pathway (AID 1259369; calls by dose curve; note: nearly all actives have a fitted effect of over 45% in size)
How it was run: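 Inhibition of Shh signalling is measured as reduced Gli1-response-element firefly luciferase output in an NIH/3T3-derived stable reporter clone stimulated with conditioned medium for 24hr.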

[5] = target: Estrogen receptor beta (Homo sapiens) (UniProt Q92731); assay: qHTS assay to identify small molecule agonists of the estrogen receptor beta (ER-beta) signaling pathway (AID 1259377; active = well fitted activation curve with a large enough effect in the signal ratio in the repeat runs, not every such curve was filed as active; the % refers to the signal ratio)
Estrogen receptor beta (Homo sapiens), sequence (Q92731 whole entry, looked up): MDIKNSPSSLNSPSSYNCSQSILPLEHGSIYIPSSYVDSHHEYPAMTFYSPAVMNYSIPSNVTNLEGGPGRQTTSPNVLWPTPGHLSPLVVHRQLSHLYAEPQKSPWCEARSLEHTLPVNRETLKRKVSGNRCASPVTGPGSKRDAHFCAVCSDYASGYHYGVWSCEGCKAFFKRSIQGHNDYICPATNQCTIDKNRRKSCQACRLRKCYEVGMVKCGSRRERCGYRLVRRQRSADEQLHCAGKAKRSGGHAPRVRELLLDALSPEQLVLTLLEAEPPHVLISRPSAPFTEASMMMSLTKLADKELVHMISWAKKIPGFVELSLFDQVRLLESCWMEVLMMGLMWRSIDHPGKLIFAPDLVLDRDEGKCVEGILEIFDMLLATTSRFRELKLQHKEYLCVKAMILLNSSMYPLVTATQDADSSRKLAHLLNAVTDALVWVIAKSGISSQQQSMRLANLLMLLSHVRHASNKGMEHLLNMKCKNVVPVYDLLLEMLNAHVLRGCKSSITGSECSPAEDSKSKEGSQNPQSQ
How it was run: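 Ratiometric beta-lactamase FRET read-out came after 2 h substrate loading at room temperature. It followed 16 h compound treatment at 37C of GripTite HEK293T cells carrying a UAS-bla reporter, plated in 2% charcoal-stripped FBS medium.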

[6] = target: Estrogen receptor beta (Homo sapiens) (UniProt Q92731); assay: qHTS assay to identify small molecule antagonists of the estrogen receptor beta (ER-beta) signaling pathway (AID 1259378; active = well fitted inhibition curve with a large enough effect in the signal ratio in the repeat runs, not every such curve was filed as active; the % refers to the signal ratio)
How it was run: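 ER-beta-UAS-bla HEK293T cells in 2% charcoal-stripped FBS medium treated with compound plus 1nM final 17-beta-estradiol for 16 hr at 37C. Beta-lactamase reporter read by FRET substrate fluorescence after 2 hours at room temperature.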

[7] = qHTS assay to identify small molecule agonists of the androgen receptor (AR) signaling pathway in the presence of an antagonist - cell viability counter screen (AID 1259379);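 note: MDA-kb2 human breast cancer cells carrying an MMTV luciferase reporter; series mostly up to about 92 µM; nearly all actives have a fitted effect of over 25% in size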
How it was run: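 Fluorescence from CellTiter-Fluor, added after 15 hr and read 1 hr later, gave cell viability. Cells were MDA-kb2 exposed to compounds (15 concentrations) in the presence of 3.0uM nilutamide at 37C, 0% CO2.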

[8] = qHTS assay to identify small molecule agonists of the estrogen receptor beta (ER-beta) signaling pathway - cell viability counter screen (AID 1259380); note: nearly all actives have a fitted effect of over 30% in size
How it was run: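 Same-well viability counter screen. Cells: ER-beta-UAS-bla HEK293T, plated 6 hr before compound, in 2% charcoal-stripped FBS. Compound exposure 16 hr, 37C; viability by CellTiter-Glo luminescence after 30 min at room temperature.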

[9] = qHTS assay to identify small molecule antagonists of the estrogen receptor beta (ER-beta) signaling pathway - cell viability counter screen (AID 1259382); note: series mostly up to about 92 µM; nearly all actives have a fitted effect of over 55% in size
How it was run: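 Following a 6 hr plating period, HEK293T cells carrying a UAS-driven beta-lactamase reporter under ER-beta control received compounds and 1nM E2 (final). After 16 hr at 37C and 2 hr substrate loading, CellTiter-Glo luminescence indicated viability.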

[10] = target: Androgen receptor (Homo sapiens) (UniProt P10275); assay: qHTS assay to identify small molecule agonists of the androgen receptor (AR) signaling pathway in the presence of an antagonist (AID 1259381; calls by dose curve; note: nearly all actives have a fitted effect of over 15% in size)
Androgen receptor (Homo sapiens), sequence (P10275 whole entry, looked up): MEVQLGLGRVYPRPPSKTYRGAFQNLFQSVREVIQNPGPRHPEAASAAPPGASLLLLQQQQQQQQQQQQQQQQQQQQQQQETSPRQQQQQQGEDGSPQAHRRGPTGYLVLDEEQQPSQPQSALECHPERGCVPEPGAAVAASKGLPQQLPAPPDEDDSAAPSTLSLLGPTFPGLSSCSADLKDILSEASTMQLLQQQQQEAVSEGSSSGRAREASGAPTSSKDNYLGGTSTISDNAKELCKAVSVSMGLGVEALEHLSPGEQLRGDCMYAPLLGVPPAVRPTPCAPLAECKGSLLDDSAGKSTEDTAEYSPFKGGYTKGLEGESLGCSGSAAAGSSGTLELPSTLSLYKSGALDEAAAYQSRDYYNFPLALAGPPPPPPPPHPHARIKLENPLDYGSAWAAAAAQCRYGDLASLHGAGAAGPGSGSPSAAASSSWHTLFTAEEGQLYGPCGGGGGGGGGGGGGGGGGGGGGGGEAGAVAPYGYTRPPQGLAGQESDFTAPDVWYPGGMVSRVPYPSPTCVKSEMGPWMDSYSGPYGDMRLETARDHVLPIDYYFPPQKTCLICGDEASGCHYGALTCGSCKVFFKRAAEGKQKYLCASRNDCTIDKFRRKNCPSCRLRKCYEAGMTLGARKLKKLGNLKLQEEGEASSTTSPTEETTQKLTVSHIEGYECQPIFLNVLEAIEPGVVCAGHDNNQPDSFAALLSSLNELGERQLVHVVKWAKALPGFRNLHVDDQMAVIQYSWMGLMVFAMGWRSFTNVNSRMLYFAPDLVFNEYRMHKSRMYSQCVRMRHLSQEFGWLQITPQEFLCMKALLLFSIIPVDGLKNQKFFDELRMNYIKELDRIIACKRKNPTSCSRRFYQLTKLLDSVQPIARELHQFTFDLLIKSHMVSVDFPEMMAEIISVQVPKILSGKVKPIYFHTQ
How it was run: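 Cells are MDA-kb2 (human breast carcinoma, MMTV-luc, AR/GR responsive). Nilutamide is present at 3.0uM final throughout; compounds are added at 15 concentrations and incubated 16hr at 37C before ONE-Glo luminescence detection.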
% is set by controls: 0 for no effect and ±100 for the full control effect.

CCCCC/C=C/CC(=O)OC
inactive: Potency [1] | Potency [2] | outcome [3] | Potency [4] | Potency [5] | outcome [6] | Potency [7] | outcome [8] | outcome [9]

CCCCCCCC[Si](OCC)(OCC)OCC
inactive: Potency [1] | Potency [2] | outcome [3] | Potency [4] | Potency [5] | outcome [6] | Potency [7] | outcome [8] | outcome [9]

Cc1ccccc1N1CCN(CCc2nnc3n2CCCC3)CC1
inactive: Potency [1] | Potency [2] | outcome [3] | Potency [4] | Potency [5] | outcome [6] | Potency [7] | outcome [8] | outcome [9]

CCc1nccnc1C
inactive: Potency [1] | Potency [2] | outcome [3] | Potency [4] | Potency [5] | outcome [6] | Potency [7] | outcome [8] | outcome [9]

Nc1ccc(S(=O)(=O)Nc2ccccn2)cc1
inactive: Potency [1] | Potency [2] | outcome [3] | Potency [4] | Potency [5] | outcome [6] | Potency [7] | outcome [8] | outcome [10] | outcome [9]

CCCCCC(=O)OCC
inactive: Potency [1] | Potency [2] | outcome [3] | Potency [4] | Potency [5] | outcome [6] | Potency [7] | outcome [8] | outcome [9]

CCCCCCCCCCCCCCCCCCN(C)C
inactive: Potency [1] | Potency [2] | outcome [3] | Potency [4] | Potency [5] | outcome [6] | Potency [7] | outcome [8] | outcome [10] | outcome [9]

CC(C)C(=O)Nc1cccc(C(F)(F)F)c1
inactive: Potency [1] | Potency [2] | outcome [3] | Potency [4] | Potency [5] | outcome [6] | Potency [7] | outcome [8] | outcome [10] | outcome [9]

O=C(COCCOCCOCC(=O)Nc1c(I)cc(I)c(C(=O)O)c1I)Nc1c(I)cc(I)c(C(=O)O)c1I
inactive: Potency [1] | Potency [2] | outcome [3] | Potency [4] | Potency [5] | outcome [6] | Potency [7] | outcome [8] | outcome [9]

CC(C)(C)c1ccc(C=O)cc1
inactive: Potency [1] | Potency [2] | outcome [3] | Potency [4] | Potency [5] | outcome [6] | Potency [7] | outcome [8] | outcome [9]

CN(C)CCCNCCC#N
inactive: Potency [1] | Potency [2] | outcome [3] | Potency [4] | Potency [5] | outcome [6] | Potency [7] | outcome [8] | outcome [9]

CCCCCCCCCCCCC1CO1 (stereo unspecified)
inactive: Potency [1] | Potency [2] | outcome [3] | Potency [4] | Potency [5] | outcome [6] | Potency [7] | outcome [8] | outcome [9]

Nc1ccc(C(=O)OCC(O)CO)cc1 (stereo unspecified)
inactive: Potency [1] | Potency [2] | outcome [3] | Potency [4] | outcome [6] | Potency [7] | outcome [8] | outcome [9]

CN=C(NC#N)NCCSCc1csc(N=C(N)N)n1
inactive: Potency [1] | Potency [2] | outcome [3] | Potency [4] | outcome [6] | Potency [7] | outcome [8] | outcome [9]

C=C[C@@H](C)CCC=C(C)C
inactive: Potency [1] | Potency [2] | outcome [3] | Potency [4] | outcome [6] | Potency [7] | outcome [8] | outcome [9]

Cc1ccccc1C(=O)N1CC/C(=N\OS(=O)(=O)O)c2ccc(Cl)cc21
inactive: Potency [1] | Potency [2] | outcome [3] | Potency [4] | outcome [6] | Potency [7] | outcome [8]

O=[Si]=O
inactive: Potency [1] | Potency [2] | outcome [3] | Potency [4] | outcome [6] | Potency [7] | outcome [9]

O=C(Nc1cccc(C2=NCCN2)c1)Nc1cccc(C2=NCCN2)c1
inactive: viability change, negative = cytotoxic [1] 8.12% [at 19 µM] | viability change, negative = cytotoxic [2] 0.404% [at 19 µM] | activity change [3] 1.95% [at 18.9 µM] | activity change, negative = inhibition [4] 17.1% [at 19 µM] | activity change, negative = cytotoxicity [7] 1.81% [at 19 µM]

C=C(C)C(=O)OC1CC(C)CC(C)(C)C1 (stereo unspecified)
inactive: Potency [1] | Potency [2] | outcome [3] | Potency [4] | outcome [6] | Potency [7] | outcome [8] | outcome [9]

C=COCCOCCOC=C
inactive: Potency [1] | Potency [2] | outcome [3] | Potency [4] | outcome [6] | Potency [7] | outcome [8] | outcome [9]

C[C@H]1O[C@H](O[C@H]2[C@H](O)[C@@H](O)[C@@H](O[C@H]3[C@H](O)[C@@H](O)[C@H](O)O[C@@H]3CO)O[C@@H]2CO)[C@H](O)[C@@H](O)[C@@H]1N[C@H]1C=C(CO)[C@@H](O)[C@H](O)[C@H]1O
inactive: Potency [1] | Potency [2] | outcome [3] | Potency [4] | outcome [6] | Potency [7] | outcome [8] | outcome [9]

Nc1cc(C(=O)O)ccc1Cl
inactive: Potency [1] | Potency [2] | outcome [3] | Potency [4] | outcome [6] | Potency [7] | outcome [10]

CC(Cl)COP(=O)(OCC(C)Cl)OCC(C)Cl (stereo unspecified)
inactive: Potency [1] | Potency [2] | outcome [3] | Potency [4] | Potency [5] | Potency [7] | outcome [8] | outcome [9]

CCOC(=O)C(=O)c1csc(NC=O)n1
inactive: Potency [1] | Potency [2] | outcome [3] | Potency [4] | outcome [6] | Potency [7] | outcome [8] | outcome [9]

CCC(CO)CO
inactive: Potency [1] | Potency [2] | outcome [3] | Potency [4] | Potency [5] | Potency [7] | outcome [9]

CO[Si](CCCS)(OC)OC
inactive: Potency [1] | Potency [2] | outcome [3] | Potency [4] | Potency [5] | Potency [7] | outcome [8] | outcome [9]
